Vif imaging: HIV Vif inhibition; HEK293T cells, Vif self-association by quenched fluorescence, imaging, 24 h; inhibition, % at 7.49 µM; actives 0.35% (n = 340,000); AID 602346; in the data active = inhibition above about 50%, passing the limit was not always enough
SKN-1 block: C. elegans SKN-1 inhibition; C. elegans VP596 Pgst-4::GFP/RFP ratio, acrylamide-induced, 24 h; inhibition, % at 21.8 µM; actives 0.49% (n = 360,000); AID 624304;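 active = interference check ratio from 0.5 to 1.5 plus GFP to RFP signal ratio inhibition reaching or exceeding a fixed threshold, cut at about 30% in these data, passing the limit was not always enough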
NR3A LBD binder: NR3A (human) ligand-binding domain modulation | NR3A LBD differential scanning fluorimetry, Tm shift; 0% = protein alone, 100% = glycine-bound protein | Tm shift relative to glycine control, % at 25 µM | actives 2.5% (n = 340,000) | AID 1259313;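 active = melting temperature shift of at least 10% of the positive control shift, at one fixed dose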
NadD inh: NadD (S. aureus) enzyme inhibition; AID 602399; actives 0.78% (n = 360,000); purified NadD enzyme, colorimetric absorbance read-out; inhibition, % at 20 µM; in the data active = inhibition above about 26%
esBAF inh: SWI/SNF esBAF complex inhibition | mouse ES cells, Bmi1-luciferase knock-in reporter, 24 h; 100% = twice the neutral-well signal | actives 2% (n = 350,000) | AID 602393 | reporter increase, % at 12.5 µM; in the data active = activation above about 40%;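 also: 0% = median of the plate's neutral control wells and 100% = double that signal; a rise in the Bmi1 reporter signal indicates esBAF inhibition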
SMARCA2 activ: increases SMARCA2 function in MMTV reporter cells | MG213 cells, MMTV-luciferase reporter, dexamethasone, overnight | activation, % at 9.1 µM | actives 1% (n = 370,000) | AID 652017; in the data active = activation above about 7.8%;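 also: 0% = vehicle wells and 100% = reference activator wells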
The depositor's hits bear a star; u = inconclusive; x = no result shown. A selection: hits, their analogues and other compounds. The true share with any hit is near 5.2%.

SMILES	Vif imaging	SKN-1 block	NR3A LBD binder	NadD inh	esBAF inh	SMARCA2 activ
N#CCCN1CCN(C(=S)c2ccc(-c3ccc(Cl)c(Cl)c3)o2)CC1	-3	5	-2	10	46*	2
COC(=O)c1ccc(NS(=O)(=O)c2c(C)nc3sccn3c2=O)cc1	0	-12	x	0	5	-1
Cc1ccc2oc(-c3cccc(NC(=O)c4ccc(Br)o4)c3C)nc2c1	6	-12	0	-1	21	1
O=C(OCCN1C(=O)c2cccc3c(N4CCOCC4)ccc(c23)C1=O)c1ccccc1Cl	-12	-6	-8	-7	x	-7
Nc1nc(-c2ccccc2)ns1	11	28	13*	1	x	-4
CCCCNC(=O)COC(=O)c1cc(S(=O)(=O)N2CCCCCC2)ccc1OC	12	40*	0	-8	2	-1
O=C(Nc1ccc2nc(-c3ccccc3)[nH]c2c1)c1cccs1	-1	39*	30*	-10	35	7
Cc1cnc(C(=O)OCC(=O)Nc2ccc(Br)c(C)c2)cn1	3	-3	12*	-5	-1	-3
N#C/C(=C\c1ccc(O)cc1)c1nc2ccccc2o1	-2	3	8	-5	x	7
O=c1cc(-c2ccccc2Cl)oc2cc(O)cc(O)c12	-4	4	-3	-5	58*	4
CO[C@@H]1CN(C)C(=O)c2ccc(NC(=O)C3CCCCC3)cc2OC[C@@H](C)N(C)C[C@@H]1C	x	x	x	x	6	x
CCn1c(COc2ccccc2OC)nc2ccccc21	-7	6	-1	-4	u	-1
Cc1ccc(NC(=S)Nc2ccc3cn[nH]c3c2)cc1	-1	1	19*	5	x	7
COc1ccccc1S(=O)(=O)N1CC[C@@H]2[C@H](CO)N(C)c3ccc(C#Cc4cccc(F)c4)cc3[C@@H]21	x	x	x	x	3	x
C[C@H]1CN([C@@H](C)CO)C(=O)c2cccc(NS(=O)(=O)c3cn(C)cn3)c2O[C@@H]1CN(C)C	x	x	x	x	4	x
Cc1cccn2c(=O)c3cc(C(=O)NCc4ccco4)c(=N)n(C4CCCCC4)c3nc12	11	6	-1	-1	1	x
Cc1noc(C)c1S(=O)(=O)Nc1ccc2c(c1)C(=O)N([C@H](C)CO)C[C@H](C)[C@H](CN(C)S(C)(=O)=O)O2	x	x	x	x	1	x
O=C(NN=Cc1ccc2c(c1)OCO2)C1CC1	-1	11	2	-5	38	8
O=C(C[C@H]1C[C@H]2c3cc(NC(=O)NC4CCCC4)ccc3O[C@H]2[C@H](CO)O1)NCCN1CCCCC1	x	x	x	x	3	x
Cc1[nH]n(-c2ccccc2)c(=O)c1C(c1ccccc1[N+](=O)[O-])C(C#N)C#N (stereo not given)	6	20	-1	3	-1	0
CO[C@@H]1CN(C)C(=O)c2cc(NC(=O)c3cc(C)on3)ccc2OC[C@H](C)N(CC2CC2)C[C@H]1C	x	x	x	x	3	x
COc1ccc(S(=O)(=O)N2CCC(C(=O)Nc3nccs3)CC2)cc1	x	12	1	2	x	-2
COC(=O)N1C(=O)[C@](Cc2ccccc2)(c2ccccc2)N1C(=O)OC	0	-5	13*	-1	5	-1
O=C(Nc1ccc2nn(-c3ccccc3)nc2c1)c1cccnc1	-9	7	7	-3	53*	3
Cc1cc(-c2cccc([N+](=O)[O-])c2)nc2ccc3ccccc3c12	4	0	27*	4	12	0
O=C(CCc1nnc(COc2ccccc2)o1)NCCc1cccs1	x	4	-1	-1	x	0
CCOC(=O)c1cccc(NC(=O)c2cc3ccccc3o2)c1	16	15	0	-6	46*	5
CC(=O)Oc1cccc(NC(=O)c2ccc3c(c2)C(=O)N(CC(C)C)C3=O)c1	-9	17	-1	-2	44*	5
COc1ccc(/C(N)=N/OC(=O)C2CCCCC2)cc1OC	0	-5	0	-5	51*	1
CC(=O)Oc1ccccc1/C=C/c1ccc2ccccc2[n+]1C	7	-12	0	10	65*	7
